This is part of a sample that, as a whole, favours compounds with a hit. Of some 79,000 tested, about 15% had one in any assay. Unmarked numbers belong to inactive results. The source made the active and inactive calls. Cut-off read from the data, not from the text of the source: active = growth inhibition above about 70%; inactive = the rest.

This note sets out measurements from PubChem BioAssay (NCI).

Test [1] is described as follows: NCI Yeast Anticancer Drug Screen. Data for the rad50 strain (AID 155).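 Note: 0% = growth of vehicle-only cultures of the same strain.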 The following applies: S. cerevisiae rad50 strain growth inhibition; at 50.0 µM; hits give high values. The gist of the method:
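Inhibition values express reduced yeast growth in compound-treated cultures relative to vehicle-treated controls.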

Test [2] is described as follows: NCI Yeast Anticancer Drug Screen. Data for the mec2-1 strain (AID 157). The following applies: S. cerevisiae mec2-1 strain, at 50.0 µM, hits give high values. In short, it runs like this:
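Cells of the genetically defined mec2-1 yeast strain are incubated with test compound. Inhibition of growth is calculated against vehicle-treated controls.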

Test [3] is described as follows: NCI Yeast Anticancer Drug Screen. Data for the sgs1 mgt1 strain (AID 161).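 Note: 0% = growth of cultures given vehicle only.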 The following applies: S. cerevisiae sgs1 mgt1 strain, at 50.0 µM, hits give high values. In short, it runs like this: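 Test agents were incubated with a DNA-repair-mutant yeast strain. Growth was then read and compared against vehicle-treated controls.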
Test [4] can be described thus: NCI Yeast Anticancer Drug Screen. Data for the cln2 rad14 strain (AID 165).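 Note: 0% = growth equal to vehicle treated cultures.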 The following applies: S. cerevisiae cln2 rad14 strain, at 50.0 µM, hits give high values. In short, it runs like this:
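The screen exposed genetically defined yeast (cln2 rad14) to test compounds and scored growth inhibition relative to vehicle-treated controls.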

A short description of test [5]: NCI Yeast Anticancer Drug Screen. Data for the bub3 strain (AID 167). The following applies: S. cerevisiae bub3 mutant strain, at 50.0 µM, hits give high values. The gist of the method:
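Steps: expose the mutant yeast strain to compound; grow alongside vehicle-treated cultures; measure growth; express inhibition against the vehicle cultures.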

A short description of test [6]: NCI Yeast Anticancer Drug Screen. Data for the mlh1 rad18 strain (AID 175). The following applies: S. cerevisiae mlh1 rad18 strain growth inhibition; at 50.0 µM; hits give high values. The gist of the method: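 Compound-treated yeast growth, normalised to vehicle controls. Strain bears defined DNA repair mutations.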

For the compound `Cc1ccc(-n2[nH]nc(C#N)c2=O)cc1`, the growth inhibition in test [1] was -6.75%; in test [2] it was -20.6%; in test [3], -23.9%; in test [4] it was -1.25%; in test [5], -27.1%; in test [6], 5.65%.

As to `COc1cc2[nH]c3c(c2cc1OC)CCN[C@@]31CC[C@@]2(CC3c4c(cc(OC)c(O)c42)CCN3C)C[C@@H]1OC` (stereo partly specified), the growth inhibition in test [1] is -14.8%; in test [2], -23.9%; in test [3], -37.5%; in test [4] it was 1%; in test [5], -35%; in test [6], -9.7%.

On to `Cc1ccccc1C(=O)OCC(=O)c1ccc(-c2ccccc2)cc1`, for which the growth inhibition in test [1] is -17.6%; in test [2], -9.4%; in test [3], -1.35%; in test [4], -37.5%; in test [5], 14%; in test [6] it was -20.7%.

Take `COc1ccc(NC(C)=O)c(C(O)CCNC(C)=O)c1` (stereo unspecified): the growth inhibition was -14.1% in test [1]; -13.3% in test [2]; -25.9% in test [3]; -7.8% in test [4]; -40.1% in test [5]; -28.5% in test [6].

In the case of `Cc1ccc(-c2nc(-c3nccc4ccccc34)oc2-c2ccccc2)cc1`, the growth inhibition in test [1] was -6%; in test [2], 0.45%; in test [3], -45.4%; in test [4] it was -28.4%; in test [5] it was -29.7%; in test [6] it was 5.2%.

With `CN(C)/C=C/c1nnnn1-c1ccc(I)cc1`, the growth inhibition in test [1] is 4.5%; in test [2] it was 12.9%; in test [3], 24.8%; in test [4], 7.45%; in test [5] it was 28.8%; in test [6], 34.6%.

In the case of `O=C(c1nc2ccc([N+](=O)[O-])cc2[nH]c1=O)C(O)c1ccc2c(c1)OCO2` (stereo unspecified), the growth inhibition in test [1] is 32.4%; in test [2], -9.25%; in test [3], -11.1%; in test [4], 11.1%; in test [5] it was -1.25%; in test [6], 0.35%.

For the compound `CC(=O)NNC(=S)/N=C/C(C(=O)Nc1ccc([N+](=O)[O-])cc1)=C(\C)O`, the growth inhibition is -19.8% in test [1]; 4.4% in test [2]; -21.9% in test [3]; 15.8% in test [4]; 6.5% in test [5]; -4% in test [6].

Consider `CCC(=O)C(OC(C)=O)C(OC(C)=O)C(OC(C)=O)C(COC(C)=O)OC(C)=O` (stereo unspecified), for which the growth inhibition was -1.95% in test [1]; -1.15% in test [2]; -8.1% in test [3]; 27.8% in test [4]; -3.95% in test [5]; 13.8% in test [6].

Turning to `CC(C)CCNc1nc(N)[nH]c(=O)c1NC=O`, the growth inhibition was -16.7% in test [1]; 16.1% in test [2]; -0.55% in test [3]; 7.5% in test [4]; 2.7% in test [5]; -56.6% in test [6].

For `N#C/C(=C\c1ccco1)C(N)=O`, the growth inhibition was -11% in test [1]; -7% in test [2]; -14.6% in test [3]; 5.25% in test [4]; 10.9% in test [5]; -10.7% in test [6].

`CCCCC/C(=C\c1ccccc1)C1OCC(COC(C)=O)O1` (stereo unspecified): the growth inhibition was -37.6% in test [1]; -5.8% in test [2]; -2.25% in test [3]; -30.2% in test [4]; 40.8% in test [5]; -2.6% in test [6].

Regarding `O=C1c2ccccc2C(=O)c2c(Nc3ccc(Nc4cccc5c4C(=O)c4ccccc4C5=O)c4c3C(=O)c3ccccc3C4=O)cccc21`, the growth inhibition is -28.4% in test [1]; -39% in test [2]; 4.7% in test [3]; -3.2% in test [4]; -19.3% in test [5]; -26.8% in test [6].

`CCCCCCCCCCCCCCCCCCNC(=S)/N=C\C(C(=O)Nc1ccccc1C)=C(/C)O`: the growth inhibition is -9.8% in test [1]; -11.8% in test [2]; 5.85% in test [3]; 0.55% in test [4]; -21.4% in test [5]; -5.65% in test [6].

Consider `O=C(OCOC(=O)c1ccccc1)c1ccccc1`, for which the growth inhibition was -23.1% in test [1]; -5.95% in test [2]; -8.6% in test [3]; -18.5% in test [4]; -4.7% in test [5]; -6.55% in test [6].

As for `CC(=O)CC(=O)NC(C)c1ccccc1` (stereo unspecified), the growth inhibition in test [1] is -4.05%; in test [2] it was -12.8%; in test [3], -4.65%; in test [4], -18.5%; in test [5], -7.3%; in test [6] it was 3.2%.

As to `CNC(=O)c1ccc(C(C)C)cc1`, the growth inhibition in test [1] was 0.3%; in test [2], -1.95%; in test [3] it was -5.3%; in test [4], -10.7%; in test [5], 4.2%; in test [6], 0.65%.

`O=c1[nH][nH]c(=O)c2c1ncn2Cc1ccccc1`: the growth inhibition in test [1] is 34.9%; in test [2], -17%; in test [3], 1.7%; in test [4], -49.5%; in test [5], -14.9%; in test [6], -25.5%.

With `CC1(C)OCC(C2CCC3(C)C4=CCC5C(C)(C)C(O)CCC5(C)C4CCC23C)CC(O)C1O` (stereo unspecified), the growth inhibition in test [1] was 59.6%; in test [2], 57%; in test [3] it was 72.3% (active); in test [4], 76.5% (active); in test [5], 64.8%; in test [6], 31.9%.

As to `CCC(=O)OCCOC(=O)CC`, the growth inhibition was 26.8% in test [1]; 16.7% in test [2]; 6.9% in test [3]; 18.6% in test [4]; 23.6% in test [5]; 9.25% in test [6].

As for `Cc1ccccc1C(=O)NCc1ccccc1`, the growth inhibition in test [1] was 13.6%; in test [2] it was -6.7%; in test [3] it was 0.6%; in test [4], -27.5%; in test [5], 11.3%; in test [6], 4.25%.
